# Experimental data published in the supplement of paper PMC9492666.
# Where a name gives a salt, the structure may show the parent alone.
# Key:
# HCC1937 = test: relative cell viability, compound + erastin, vs DMSO (fraction of DMSO control); higher = less growth inhibition; conditions: 72 h
# MDA-MB-231 = test: as above; conditions: 72 h
# 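Also: viability read by CCK-8 kit in 96-well plates, part of a combination screen pairing lipid-metabolism-targeting compounds with erastin.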
SMILES,relative cell viability (HCC1937),relative cell viability (MDA-MB-231)
C[C@@]12C[C@@H](c3ccoc3)OC(=O)[C@@H]1CC[C@]1(C)[C@H]2[C@@H]2C=C[C@@]1(O)C(=O)O2 [Columbin] + CCOc1ccccc1-n1c(C(C)N2CCN(C(=O)COc3ccc(Cl)cc3)CC2)nc2ccccc2c1=O [erastin],0.607,0.688
CC(C)(CCCCCC(O)CCCCCC(C)(C)C(=O)O)C(=O)O + CCOc1ccccc1-n1c(C(C)N2CCN(C(=O)COc3ccc(Cl)cc3)CC2)nc2ccccc2c1=O [erastin],0.421,0.405
O=C(NCCS(=O)(=O)c1ccc(C(F)(F)F)cn1)c1ccc(Cl)cc1 + CCOc1ccccc1-n1c(C(C)N2CCN(C(=O)COc3ccc(Cl)cc3)CC2)nc2ccccc2c1=O [erastin],0.511,0.503
"Cc1cc(=O)oc2c(O)c(O)ccc12 [7,8-Dihydroxy-4-methylcoumarin] + CCOc1ccccc1-n1c(C(C)N2CCN(C(=O)COc3ccc(Cl)cc3)CC2)nc2ccccc2c1=O [erastin]",0.489,0.881
O=C(NC1CCN(CCCCC2(C(=O)NCC(F)(F)F)c3ccccc3-c3ccccc32)CC1)c1ccccc1-c1ccc(C(F)(F)F)cc1 [Lomitapide] + CCOc1ccccc1-n1c(C(C)N2CCN(C(=O)COc3ccc(Cl)cc3)CC2)nc2ccccc2c1=O [erastin],0.201,0.436
C=CCc1ccc(O)c(-c2cc(CC=C)ccc2O)c1 [Magnolol] + CCOc1ccccc1-n1c(C(C)N2CCN(C(=O)COc3ccc(Cl)cc3)CC2)nc2ccccc2c1=O [erastin],0.99,1.02
COc1ccc(-c2cc(=O)c3c(O)c(OC)c(OC)c(OC)c3o2)cc1OC + CCOc1ccccc1-n1c(C(C)N2CCN(C(=O)COc3ccc(Cl)cc3)CC2)nc2ccccc2c1=O [erastin],0.573,0.784
Cc1cc(SCc2sc(-c3ccc(C(F)(F)F)cc3)nc2C)ccc1OCC(=O)O + CCOc1ccccc1-n1c(C(C)N2CCN(C(=O)COc3ccc(Cl)cc3)CC2)nc2ccccc2c1=O [erastin],0.529,0.558
O=C(CN1CCN(C(=O)c2ccco2)CC1)Nc1cc(C(F)(F)F)ccc1Cl + CCOc1ccccc1-n1c(C(C)N2CCN(C(=O)COc3ccc(Cl)cc3)CC2)nc2ccccc2c1=O [erastin],0.638,0.463
"CC(C)=CCC(O)C1=CC(=O)c2c(O)ccc(O)c2C1=O (single isomer, unassigned; (+)) [(+)-Shikonin] + CCOc1ccccc1-n1c(C(C)N2CCN(C(=O)COc3ccc(Cl)cc3)CC2)nc2ccccc2c1=O [erastin]",0.159,0.494
N=C(N)NC(=N)NCCc1ccccc1 [Phenformin hydrochloride] + CCOc1ccccc1-n1c(C(C)N2CCN(C(=O)COc3ccc(Cl)cc3)CC2)nc2ccccc2c1=O [erastin],0.756,0.999
CC(C)OC(=O)C(C)(C)Oc1ccc(C(=O)c2ccc(Cl)cc2)cc1 [Fenofibrate] + CCOc1ccccc1-n1c(C(C)N2CCN(C(=O)COc3ccc(Cl)cc3)CC2)nc2ccccc2c1=O [erastin],0.878,0.646
CCCCCCCCCCCCCCOc1ccc(C(=O)O)o1 + CCOc1ccccc1-n1c(C(C)N2CCN(C(=O)COc3ccc(Cl)cc3)CC2)nc2ccccc2c1=O [erastin],0.56,0.696
O=C(NN1CCCCC1)c1nn(-c2ccc(Cl)cc2Cl)c(-c2ccc(C#Cc3ccc(C(F)(F)F)cc3)s2)c1CNS(=O)(=O)N1CCCC1 + CCOc1ccccc1-n1c(C(C)N2CCN(C(=O)COc3ccc(Cl)cc3)CC2)nc2ccccc2c1=O [erastin],0.496,0.395
CCC1C(O)C2C3CCC(C(C)CCO)C3(C)CCC2C2(C)CCC(O)CC12 (centres undefined) + CCOc1ccccc1-n1c(C(C)N2CCN(C(=O)COc3ccc(Cl)cc3)CC2)nc2ccccc2c1=O [erastin],0.656,0.58
Oc1ccc2c(c1)OCO2 [Sesamol] + CCOc1ccccc1-n1c(C(C)N2CCN(C(=O)COc3ccc(Cl)cc3)CC2)nc2ccccc2c1=O [erastin],0.489,1.02
CCCc1c(-c2ccccc2)[nH]n(-c2ccccn2)c1=O [APX-115 free base] + CCOc1ccccc1-n1c(C(C)N2CCN(C(=O)COc3ccc(Cl)cc3)CC2)nc2ccccc2c1=O [erastin],0.615,0.625
